Values joined by “and” are separate entries in the source; they are usually repeats but may differ in a detail not shown here. Equal entries are not always repeated. Records with an inconclusive call do not appear. Active and inactive are the calls of the source. Unless noted, the call rests on the fitted dose curve.
Legend:
[1] = qHTS assay to identify small molecule agonists of the peroxisome proliferator-activated receptor delta (PPARd) signaling pathway - cell viability counter screen (AID 743211; active means well fitted curve in the direction sought with a large enough effect in the repeat runs; an effect the other way counts as inactive or inconclusive; further: nearly all actives have a fitted effect of over 55% in size; further: potency means the concentration at half of the fitted maximal effect); settings: PPARd-bla HEK293H viability, CellTiter-Glo luminescence, 17 h; series mostly up to 62.6 µM
Method in brief: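 PPARd-bla HEK293H cells (3000/well) were pre-incubated 5 h at 37 C, then exposed to compound for 17 h at 37 C. After 2 h with LiveBLAzer substrate, CellTiter-Glo was added to the same wells; luminescence read after 30 min at room temperature.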

[2] = qHTS assay to identify small molecule antagonists of the peroxisome proliferator-activated receptor delta (PPARd) signaling pathway - cell viability counter screen (AID 743213; active means well fitted curve in the direction sought with a large enough effect in the repeat runs; an effect the other way counts as inactive or inconclusive; further: nearly all actives have a fitted effect of over 50% in size; further: potency means the concentration at half of the fitted maximal effect); settings: PPARd-bla HEK293H viability, CellTiter-Glo luminescence, 17 h; series mostly up to 62 µM
Method in brief: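 Viability counter-screen, qHTS format: PPARd-bla HEK293H, L165041 300 nM final, 17 h compound exposure at 37 C, CellTiter-Glo luminescence after 30 min RT.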

[3] = qHTS assay to identify small molecule agonists of the farnesoid-X-receptor (FXR) signaling pathway - cell viability counter screen (AID 743218; active means well fitted curve in the direction sought with a large enough effect in the repeat runs; an effect the other way counts as inactive or inconclusive; further: nearly all actives have a fitted effect of over 45% in size; further: potency means the concentration at half of the fitted maximal effect); settings: FXR-bla HEK293T viability, CellTiter-Glo luminescence, 16 h; series mostly up to 62.6 µM
Method in brief: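 Readout: CellTiter-Glo luminescence, 30 min RT, multiplexed after the FXR-bla FRET reading. HEK 293T FXR-UAS-bla cells received compound 5 h post-plating and were incubated 16 h at 37 C.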

[4] = qHTS assay to identify small molecule antagonists of the farnesoid-X-receptor (FXR) signaling pathway - cell viability counter screen (AID 743221; active means well fitted cell-killing curve with a large enough effect in the repeat runs, not every such curve was filed as active; further: nearly all actives have a fitted effect of over 50% in size; further: potency means the concentration at half of the fitted maximal effect); settings: FXR-bla HEK293T viability, CellTiter-Glo luminescence, 16 h; series mostly up to 62.6 µM
Method in brief: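 GeneBLAzer FXR-UAS-bla HEK 293T cells, compound plus chenodeoxycholic acid (50 uM final), 16 h at 37 C. CellTiter-Glo added to the same wells after the beta-lactamase read; luminescence read after 30 min at room temperature as viability.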

[5] = qHTS assay to identify small molecule antagonists of the vitamin D receptor (VDR) signaling pathway - cell viability counter screen (AID 743225; active means well fitted curve in the direction sought with a large enough effect in the repeat runs; an effect the other way counts as inactive or inconclusive; further: nearly all actives have a fitted effect of over 50% in size; further: potency means the concentration at half of the fitted maximal effect); settings: VDR-bla HEK293T viability, CellTiter-Glo luminescence, 16 h; series mostly up to 61 µM
Method in brief: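 VDR-UAS-bla HEK 293T cells were plated and incubated 4 h at 37C, then dosed with compound plus 3 nM (final) 1-alpha,25-dihydroxyvitamin D3 for 16 h. After the 2 h beta-lactamase read, viability in the same wells was read as CellTiter-Glo luminescence after 30 min at room temperature.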

[6] = qHTS assay to identify small molecule agonists of the NFkB signaling pathway - cell viability counter screen (AID 1159515); settings: NFkB-bla ME-180 viability, CellTiter-Glo luminescence, 5 h; series mostly up to 61 µM; further: nearly all actives have a fitted effect of over 55% in size; further: potency means the concentration at half of the fitted maximal effect
Method in brief: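 Plate 2,000 NFkB-bla ME-180 cells/well; incubate overnight. Add compounds, 5 hr at 37 C. Add FRET substrate, 1.5 hr RT. Add CellTiter-Glo, 30 min RT; read luminescence.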

[7] = qHTS assay to identify small molecule agonists of the endoplasmic reticulum stress response signaling pathway - cell viability counter screen (AID 1159517); settings: ESRE-bla HeLa viability, CellTiter-Glo luminescence, 5 h; series mostly up to 61 µM; further: nearly all actives have a fitted effect of over 50% in size; further: potency means the concentration at half of the fitted maximal effect
Method in brief: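 After overnight attachment, ESRE-bla HeLa cells were treated with Tox21 library compounds for 5 hr. CellTiter-Glo luminescence, read 30 min post-addition at room temperature, reported viability.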

[8] = qHTS assay to identify small molecule antagonists of the retinoid-related orphan receptor gamma (ROR-gamma) signaling pathway - cell viability counter screen (AID 1159520; active means well fitted curve in the direction sought with a large enough effect in the repeat runs; an effect the other way counts as inactive or inconclusive; further: nearly all actives have a fitted effect of over 50% in size; further: potency means the concentration at half of the fitted maximal effect); settings: Tet-on RORgamma CHO cells viability, ATP luminescence, 16 h; series mostly up to 92.4 µM
Method in brief: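 Cytotoxicity was read from cellular ATP (CellTiter-Glo luminescence) after 16 hr at 37 C with 1 uM doxycycline induction. The inducer was added 2 hr after compound transfer to Tet-on ROR gamma CHO cells.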

[9] = qHTS assay to identify small molecule agonists of the AP-1 signaling pathway - cell viability counter screen (AID 1159525); settings: ME-180 AP-1-bla cells viability, ATP luminescence, 5 h; series mostly up to 76.8 µM; further: nearly all actives have a fitted effect of over 55% in size; further: potency means the concentration at half of the fitted maximal effect
Method in brief: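 Intracellular ATP by Cell Titer Glo luminescence (30 min, RT) in the same ME-180 AP-1-bla wells after the 5 h compound exposure at 37 °C. Normalised to tetra n-octyl ammonium bromide and DMSO controls.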

[10] = target: Peroxisome proliferator-activated receptor delta (Homo sapiens) (UniProt Q03181); assay: qHTS assay to identify small molecule antagonists of the peroxisome proliferator-activated receptor delta (PPARd) signaling pathway (AID 743215; active means well fitted inhibition curve with a large enough effect in the signal ratio in the repeat runs, not every such curve was filed as active; the % refers to the signal ratio;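 further: cells stimulated with agonist L165041 at 300 nM final during compound exposure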; further: potency means the concentration at half of the fitted maximal effect); settings: HEK293H PPARd-UAS-bla, beta-lactamase FRET ratio, antagonist, 17 h; series mostly up to 62 µM
Method in brief: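 Fluorescence from cleaved LiveBLAzer B/G FRET substrate (2 h, room temperature) reports PPARd-driven beta-lactamase in HEK293H UAS-bla cells. Cells had been treated 17 h at 37 C with compound plus 300 nM final L165041.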

[11] = target: Bile acid receptor (Homo sapiens) (UniProt Q96RI1); assay: qHTS assay to identify small molecule agonists of the farnesoid-X-receptor (FXR) signaling pathway (AID 743220; active means well fitted activation curve with a large enough effect in the signal ratio in the repeat runs, not every such curve was filed as active; the % refers to the signal ratio); settings: HEK293T FXR-UAS-bla, beta-lactamase FRET ratio, 16 h; series mostly up to 62.6 µM
Method in brief: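 FXR-UAS-bla HEK 293T cells carrying a UAS-driven beta-lactamase reporter were plated for 5 h at 37C/5% CO2, then exposed to DMSO-dissolved Tox21 10K compounds for 16 h at 37C. A LiveBLAzer B/G FRET substrate was loaded for 2 h at room temperature before fluorescence reading.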

[12] = target: Vitamin D3 receptor (Homo sapiens) (UniProt P11473); assay: qHTS assay to identify small molecule agonists of the vitamin D receptor (VDR) signaling pathway (AID 743222); settings: HEK293T VDR-UAS-bla, beta-lactamase FRET ratio, 16 h; series mostly up to 63.5 µM
Method in brief: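 Following 4 h attachment at 37C, VDR-bla cells (2,000 per well) received DMSO-dissolved compounds or controls. After 16 h incubation, LiveBLAzer B/G FRET substrate was added and fluorescence read 2 h later at room temperature.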

[13] = target: Vitamin D3 receptor (Homo sapiens) (UniProt P11473); assay: qHTS assay to identify small molecule antagonists of the vitamin D receptor (VDR) signaling pathway (AID 743223; active means well fitted inhibition curve with a large enough effect in the signal ratio in the repeat runs, not every such curve was filed as active; the % refers to the signal ratio; further: potency means the concentration at half of the fitted maximal effect); settings: VDR-UAS-bla HEK293T, beta-lactamase FRET ratio, 16 h; series mostly up to 61 µM
Method in brief: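 VDR-bla cells were treated with compound plus 3 nM final 1alpha,25-dihydroxyvitamin D3 for 16 h at 37C. Beta-lactamase reporter read by B/G FRET substrate fluorescence after 2 h at room temperature. qHTS format.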

[14] = target: Peroxisome proliferator-activated receptor delta (Homo sapiens) (UniProt Q03181); assay: qHTS assay to identify small molecule agonists of the peroxisome proliferator-activated receptor delta (PPARd) signaling pathway (AID 743212); settings: HEK293H PPARd-UAS-bla, beta-lactamase FRET ratio, 17 h; series mostly up to 62.6 µM;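 further: HEK293H cells with PPARd UAS beta-lactamase reporter GeneBLAzer system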
Method in brief: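 Steps: seed PPARd-bla HEK293H cells; incubate 5 h, 37 C, 5% CO2; add compounds in DMSO; incubate, 37 C; add LiveBLAzer B/G FRET substrate; hold 2 h at room temperature; measure fluorescence.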

[15] = qHTS assay to identify small molecule agonists of the vitamin D receptor (VDR) signaling pathway - cell viability counter screen (AID 743224; active means well fitted curve in the direction sought with a large enough effect in the repeat runs; an effect the other way counts as inactive or inconclusive; further: nearly all actives have a fitted effect of over 50% in size; further: potency means the concentration at half of the fitted maximal effect); settings: VDR-bla HEK293T viability, CellTiter-Glo luminescence, 16 h; series mostly up to 62.6 µM
Method in brief: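 In parallel with the bla FRET readout, cytotoxicity toward VDR-bla cells after 16 h compound exposure was assessed by CellTiter-Glo, with luminescence recorded after a 30 min room-temperature incubation.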

[16] = target: Retinoic acid receptor RXR-alpha (Homo sapiens) (UniProt P19793); assay: qHTS assay to identify small molecule agonists of the RXR signaling pathway (AID 1159527); settings: HEK293T RXRa-UAS-bla, beta-lactamase ratio, 16 h; series mostly up to 76.8 µM; further: nearly all actives have a fitted effect of over 35% in size
Method in brief: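 GeneBLAzer RXR-alpha-UAS-bla HEK 293T cells in 2% charcoal-stripped FBS medium were exposed to compounds for 16 hr at 37 C in agonist mode. Beta-lactamase reporter read as 460/530 nm FRET ratio after 2 hr substrate loading.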

[17] = target: Nuclear receptor ROR-gamma (Homo sapiens) (UniProt P51449); assay: qHTS assay to identify small molecule antagonists of the retinoid-related orphan receptor gamma (ROR-gamma) signaling pathway (AID 1159521; active means well fitted curve in the direction sought with a large enough effect in the repeat runs; an effect the other way counts as inactive or inconclusive; further: nearly all actives have a fitted effect of over 50% in size; further: potency means the concentration at half of the fitted maximal effect); settings: Tet-on RORgamma CHO cells, RORE-luciferase, 16 h; series mostly up to 92.4 µM
Method in brief: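 Tet-on ROR-gamma CHO cells with ROR response element-luciferase reporter; compounds added 2 hr before 1 uM doxycycline induction, then 16 hr at 37 C. Antagonism scored as decreased ONE-Glo luminescence.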

[18] = qHTS assay to identify small molecule agonists of the AP-1 signaling pathway (AID 1159526); settings: ME-180 (cervical carcinoma) AP-1-bla reporter, beta-lactamase FRET ratio, 5 h; series mostly up to 76.8 µM
[19] = target: Bile acid receptor (Homo sapiens) (UniProt Q96RI1); assay: qHTS assay to identify small molecule antagonists of the farnesoid-X-receptor (FXR) signaling pathway (AID 743217; active means well fitted inhibition curve with a large enough effect in the signal ratio in the repeat runs, not every such curve was filed as active; the % refers to the signal ratio); settings: HEK293T FXR-UAS-bla, beta-lactamase ratio, CDCA-stimulated, 16 h; series mostly up to 62.6 µM
Method in brief: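 FRET fluorescence after 2 h room-temperature LiveBLAzer loading gives the readout. Prior step: FXR-bla HEK 293T cells, seeded and incubated 5 h, received test compounds plus 50 uM final CDCA for 16 h at 37 °C.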

Measured: Potency

Retinoic acid receptor RXR-alpha (Homo sapiens), sequence (P19793 whole entry, looked up): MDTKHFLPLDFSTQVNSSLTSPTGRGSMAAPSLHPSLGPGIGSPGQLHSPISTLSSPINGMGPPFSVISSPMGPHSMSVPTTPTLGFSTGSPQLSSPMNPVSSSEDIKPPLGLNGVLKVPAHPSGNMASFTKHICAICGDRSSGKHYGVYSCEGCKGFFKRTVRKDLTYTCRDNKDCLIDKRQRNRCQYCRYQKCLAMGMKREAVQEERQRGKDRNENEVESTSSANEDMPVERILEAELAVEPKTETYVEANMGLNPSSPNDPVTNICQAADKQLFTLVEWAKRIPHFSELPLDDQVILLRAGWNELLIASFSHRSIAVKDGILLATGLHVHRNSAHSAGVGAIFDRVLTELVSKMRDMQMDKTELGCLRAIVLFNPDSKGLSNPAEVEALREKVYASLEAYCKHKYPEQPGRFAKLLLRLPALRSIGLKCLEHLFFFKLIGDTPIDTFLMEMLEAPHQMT
Bile acid receptor (Homo sapiens), sequence (Q96RI1 whole entry, looked up): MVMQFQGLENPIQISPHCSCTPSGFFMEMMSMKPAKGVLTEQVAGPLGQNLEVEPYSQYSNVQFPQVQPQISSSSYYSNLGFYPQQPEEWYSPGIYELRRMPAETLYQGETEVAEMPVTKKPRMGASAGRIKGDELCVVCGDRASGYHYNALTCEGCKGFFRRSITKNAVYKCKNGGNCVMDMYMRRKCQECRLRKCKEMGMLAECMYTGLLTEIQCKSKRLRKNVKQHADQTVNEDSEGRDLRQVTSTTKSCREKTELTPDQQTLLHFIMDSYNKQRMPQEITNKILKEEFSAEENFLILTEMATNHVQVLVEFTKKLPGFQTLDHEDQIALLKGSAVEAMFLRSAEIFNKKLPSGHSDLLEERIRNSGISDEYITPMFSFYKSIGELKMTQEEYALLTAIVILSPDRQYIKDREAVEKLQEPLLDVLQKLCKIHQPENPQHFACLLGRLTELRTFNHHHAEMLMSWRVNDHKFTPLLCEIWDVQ
Peroxisome proliferator-activated receptor delta (Homo sapiens), sequence (Q03181 whole entry, looked up): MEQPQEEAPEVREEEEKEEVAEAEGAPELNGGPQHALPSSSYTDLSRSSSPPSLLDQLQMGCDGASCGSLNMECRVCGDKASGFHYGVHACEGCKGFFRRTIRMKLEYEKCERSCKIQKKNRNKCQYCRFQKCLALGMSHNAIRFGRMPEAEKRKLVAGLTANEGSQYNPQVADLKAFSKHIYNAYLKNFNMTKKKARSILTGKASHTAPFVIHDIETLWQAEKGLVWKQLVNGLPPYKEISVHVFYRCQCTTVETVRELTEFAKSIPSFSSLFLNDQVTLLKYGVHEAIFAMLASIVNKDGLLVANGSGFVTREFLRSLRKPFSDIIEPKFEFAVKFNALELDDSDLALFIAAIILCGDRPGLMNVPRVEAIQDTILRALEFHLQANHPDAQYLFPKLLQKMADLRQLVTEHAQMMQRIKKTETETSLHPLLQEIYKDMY
Vitamin D3 receptor (Homo sapiens), sequence (P11473 whole entry, looked up): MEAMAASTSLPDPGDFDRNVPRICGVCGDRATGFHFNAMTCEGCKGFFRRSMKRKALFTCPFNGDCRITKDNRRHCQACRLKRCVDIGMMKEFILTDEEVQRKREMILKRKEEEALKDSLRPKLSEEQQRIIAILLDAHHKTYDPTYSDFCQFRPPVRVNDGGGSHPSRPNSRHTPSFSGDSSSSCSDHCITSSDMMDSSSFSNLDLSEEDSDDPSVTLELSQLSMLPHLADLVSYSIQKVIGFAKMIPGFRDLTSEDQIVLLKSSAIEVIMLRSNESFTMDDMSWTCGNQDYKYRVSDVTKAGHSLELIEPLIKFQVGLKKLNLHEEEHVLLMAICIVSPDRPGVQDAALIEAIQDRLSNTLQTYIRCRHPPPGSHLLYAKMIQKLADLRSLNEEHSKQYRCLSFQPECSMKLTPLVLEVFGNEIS

CS(=O)(=O)CCNCc1ccc(-c2ccc3ncnc(Nc4ccc(OCc5cccc(F)c5)c(Cl)c4)c3c2)o1
active: [1] 9.44 µM | [2] 21.1 µM | [3] 10.6 µM | [4] 26.6 µM | [5] 21.3 µM | [6] 16.9 µM | [7] 15.1 µM | [8] 29.8 µM | [9] 21.3 µM

CCCN(CCC)C(=O)C(CCC(=O)OCCCN1CCN(CCOC(=O)Cc2c(C)n(C(=O)c3ccc(Cl)cc3)c3ccc(OC)cc23)CC1)NC(=O)c1ccccc1 (configuration not stated)
inactive: [11] | [7] | [8] | [9]
active: [1] 23.7 µM | [2] 21.1 µM | [10] 26.6 µM | [3] 16.8 µM | [4] 26.6 µM | [5] 26.8 µM | [6] 21.3 µM

CN1CCC(Nc2ncc3ncnc(Nc4ccc(F)c(Cl)c4)c3n2)CC1
active: [1] 23.7 µM | [2] 5.96 µM | [3] 11.9 µM | [4] 29.8 µM | [5] 21.3 µM
inactive: [6] | [7] | [8] | [9]

c1cc(C(c2ccc(OCC3CO3)cc2)c2ccc(OCC3CO3)cc2)ccc1OCC1CO1 (configuration not stated)
inactive: [2] | [4] | [6] | [7] | [9]
active: [1] 54.9 µM

C=CC(=O)OCC(CO)(COCC(COC(=O)C=C)(COC(=O)C=C)COC(=O)C=C)COC(=O)C=C
inactive: [12]
active: [1] 3.05 µM | [2] 5.43 µM | [10] 4.31 µM | [3] 4.31 µM | [4] 9.65 µM | [13] 2.72 µM | [5] 5.43 µM | [6] 48.4 µM | [7] 3.42 µM | [9] 24.2 µM

CCCCCCCCOC(=O)c1ccc(O)cc1
active: [1] 48.8 µM | [2] 49 µM | [15] 21.8 µM and 49 µM | [5] 49 µM | [7] 54.9 µM | [9] 54.8 µM
inactive: [14] | [3] | [6] | [16]

Oc1ccc(N=Nc2ccccc2)cc1
inactive: [14] | [10] | [3] | [4] | [6] | [7] | [17]

Fc1ccc(C(c2ccc(F)cc2)N2CCN(C/C=C/c3ccccc3)CC2)cc1
inactive: [3] | [11] | [6] | [7] | [9] | [18]
active: [15] 29.8 µM | [17] 23.7 µM

Oc1cccc(-c2c3nc(c(-c4cccc(O)c4)c4ccc([nH]4)c(-c4cccc(O)c4)c4nc(c(-c5cccc(O)c5)c5ccc2[nH]5)CC4)C=C3)c1
active: [1] 13.3 µM | [3] 21.1 µM | [15] 26.6 µM
inactive: [6] | [7]

Oc1c(Cl)cc(Cl)c2cccnc12
active: [6] 0.477 µM | [17] 11.9 µM
inactive: [4] | [7]

Oc1ccc2c(c1)-c1ccccc1C2
inactive: [14] | [2] | [10] | [19] | [3] | [11] | [4] | [12] | [13] | [15] | [6] | [7] | [9] | [18]

CCCCN(CCCC)C(=O)N(CCCC)CCCC
inactive: [1] | [14] | [2] | [10] | [19] | [3] | [12] | [15] | [5] | [6] | [8] | [17] | [9] | [16]

CC(C)(C)NC(=O)[C@@H]1C[C@@H]2CCCC[C@@H]2CN1C[C@@H](O)[C@H](Cc1ccccc1)NC(=O)[C@H](CC(N)=O)NC(=O)c1ccc2ccccc2n1
active: [1] 35.1 µM | [2] 44.2 µM | [3] 55.7 µM | [15] 44.2 µM | [6] 55.7 µM | [7] 49.6 µM | [17] 55.2 µM
inactive: [14] | [11]

COc1c(C)c2c(c(O)c1C/C=C(\C)CCC(=O)O)C(=O)OC2
inactive: [11] | [12] | [6] | [9] | [18]
active: [7] 16.9 µM | [17] 0.133 µM

O=C(Nc1cccc([N+](=O)[O-])c1)c1cc2ccccc2cc1O
inactive: [14] | [3] | [12] | [6] | [7] | [9]
active: [15] 1.23 µM | [17] 4.33 µM

Source: PubChem BioAssay (Tox21)
